Screens: PubChem BioAssay, several laboratories
LMP1 NFkB inh: Epstein-Barr LMP1 NF-kappaB reporter inhibition. inhibition, % at 12.5 µM. LMP1-induced NF-kappaB luciferase reporter cells, luminescence. actives 0.69% (n = 350,000); in the data active = inhibition above about 41%
PAX8 inh HTS: lowers PAX8-driven luciferase in RMG-I cells. actives 1.2% (n = 360,000). AID 652154. RMG-I TPO-luciferase reporter, SteadyGlo, 24 h. inhibition, % at 12.6 µM;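 active = mean replicate inhibition at least 60% with every replicate also reaching 60%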;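 also: luciferase light reporting Pax8 driven TPO promoter activity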
TWEAK-Fn14 inh: blocks TWEAK-Fn14 interaction in a reporter cell assay | TWEAK-stimulated Fn14 reporter cells, luciferase luminescence, 8 h | inhibition, % at 10 µM | actives 2% (n = 360,000); in the data active = inhibition above about 50%
TROY signal inh: blocks TROY-dependent signaling in reporter cells; Q293 LMP1-TROYcd NF-kB luciferase reporter, 4 h; inhibition, % at 10 µM; actives 0.98% (n = 360,000); AID 1347056;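 active = compounds whose plate-normalised and pattern-corrected inhibition of the luciferase reporter signal at the single screening dose is 50% or more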
LGR2 inh: Drosophila LGR2 receptor signaling inhibition | HEK293 LGR2, CRE-luciferase, bursicon-stimulated, 4 h | inhibition, % at 9.99 µM | actives 0.35% (n = 380,000) | AID 720647;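 active = drop in luminescence signal, shown as inhibition above about 50% in the replicate tests, limit read from the data, passing the limit was not always enough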;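 also: agonist challenge used bursicon conditioned medium at about half maximal strength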
EWS-Fli inh: inhibitors of EWS/Fli oncoprotein transcriptional activity; A673 NR0B1-luciferase reporter, viability-normalised; inhibition, % at 12.6 µM; actives 0.67% (n = 350,000);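 active = mean inhibition of at least 50% after viability correction, with every replicate also passing that limit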;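 also: firefly luciferase signal divided by Alamar Blue viability fluorescence both relative to DMSO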
DNA binding: small molecule DNA binding by fluorescence polarization. salmon sperm DNA acridine orange fluorescence polarization. shares compounds with EWS-Fli inh. AC35, µM (titrated, usually from 68 µM). AID 720586. actives 2% (n = 640);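 active = fitted curve reaches a 35% signal fall AC35 below twice the sample's top valid tested dose, actives reach about 48 µM in these data; inactive = the rest, including activity in the rising direction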;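 also: lower polarization ratio signals compound binding to DNA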
A number is an active result; – = inactive; ? = inconclusive; · = no result shown. Most compounds without a hit are left out; they make up all but 3.2% or so of the library.

SMILES	LMP1 NFkB inh	PAX8 inh HTS	TWEAK-Fn14 inh	TROY signal inh	LGR2 inh	EWS-Fli inh	DNA binding
N#Cc1cccc(-c2ccc(C3[C@@H]4CN(S(=O)(=O)c5ccccc5F)C[C@H]3N4)cc2)c1 (some centres not stated)	·	–	·	·	–	–	·
CC(C)CC(NC(=O)c1cccs1)c1nnc(SCc2ccc(Cl)c(Cl)c2)n1C (configuration not stated)	–	–	–	–	–	76	–
C[C@@H]1CN([C@@H](C)CO)C(=O)c2cccc(NC(=O)Nc3ccccc3)c2O[C@@H]1CN(C)Cc1ccc(-c2ccccc2)cc1	·	–	·	·	·	78	–
COCC1=C2[C@@H](CCc3ccccc3)OB(O)C[C@@H]2n2c(=O)n(-c3ccccc3)c(=O)n2C1	·	·	·	·	·	–	·
Cc1c(-c2nc(-c3ccc(C(C)(C)C)cc3)no2)n(C)oc1=O	–	–	–	–	–	56	3.5µM
C[C@@H]1CN([C@@H](C)CO)S(=O)(=O)c2ccc(-c3ccccc3F)cc2O[C@@H]1CN(C)Cc1ccncc1	·	·	·	·	–	–	·
COc1cc(/C=N\Nc2nc(-c3ccc(C)cc3)c(NC(C)=O)s2)ccc1O	–	–	–	–	–	54	–
Cc1[nH][nH]c(=O)c1C(c1c(C)[nH][nH]c1=O)c1cn(Cc2ccc(F)cc2)c2ccccc12	–	·	–	–	·	·	·
COc1ccc(NC(=O)Nc2cccc3c2O[C@@H](CN(C)C)[C@@H](C)CN([C@H](C)CO)C3=O)cc1	·	–	·	·	–	–	·
O=C(c1nnsc1S(=O)c1ccc(Cl)cc1)N1CCOCC1 (configuration not stated)	–	112	86	51	·	78	–
C[C@@H]1CN([C@@H](C)CO)C(=O)c2cc(NC(=O)Nc3cccc4ccccc34)ccc2O[C@H]1CN(C)C(=O)Nc1ccc2c(c1)OCO2	·	–	·	·	–	–	·
C(=NNc1ccc2ccccc2n1)c1ccccn1	·	102	101	83	99	84	–
Cc1nc(N)nc(N)c1-c1ccc(Cl)c(Cl)c1	–	–	–	–	–	53	–
C[C@H](CO)N1C[C@H](C)[C@H](CN(C)Cc2ccccc2)Oc2ccc(NC(=O)CCCCCC(=O)Nc3ccccc3N)cc2CC1=O	·	–	·	·	–	56	–
C[C@@H]1CN([C@@H](C)CO)C(=O)c2cc(NS(=O)(=O)c3ccc(F)cc3)ccc2O[C@@H]1CN(C)Cc1ccc(C(=O)Nc2ccccc2N)cc1	·	–	·	·	–	54	–
COCC(=O)Nc1ccc2c(c1)OC[C@H](C)N(C(=O)c1ccccc1)C[C@@H](C)[C@H](OC)CN(C)C2=O	·	·	·	·	–	–	·
Cc1noc(C)c1NC(=O)Nc1ccc2c(c1)C(=O)N([C@H](C)CO)C[C@@H](C)[C@@H](CN(C)S(=O)(=O)c1cn(C)cn1)O2	·	·	·	·	–	–	·
CCC(=O)N1[C@@H](CO)[C@@H](c2ccccc2)[C@@H]1CN(C)C(=O)c1ccccc1F	·	–	·	·	–	–	·
Cc1ccc(S(=O)(=O)N(C)C[C@@H]2Oc3ccc(NC(=O)Cc4ccccc4)cc3C(=O)N([C@H](C)CO)C[C@H]2C)cc1	·	–	·	·	–	–	·
COc1ccc(S(=O)(=O)N(C)C[C@@H]2OCCCC[C@@H](C)Oc3ccc(NS(C)(=O)=O)cc3C(=O)N([C@@H](C)CO)C[C@H]2C)cc1	·	–	·	·	–	–	·
C[C@@H]1CCCCO[C@H](CN(C)Cc2ccc(C(F)(F)F)cc2)[C@H](C)CN([C@H](C)CO)C(=O)c2cc(NC(=O)CCCN(C)C)ccc2O1	·	·	·	·	–	67	–
O=C1C(=O)N(CCS(=O)(=O)c2ccccc2)c2ccccc21	–	–	–	–	–	61	–
CC1(C)CC(N2CCCC2)=CC(=[N+]2CCCCC2)C1	–	–	–	–	–	–	·
CC(C)N1C/C(=C/c2cccnc2)C(=O)/C(=C/c2cccnc2)C1	?	–	–	–	–	69	–
C[C@H]1CN([C@@H](C)CO)C(=O)c2cc(NS(=O)(=O)c3ccc(Cl)cc3)ccc2O[C@H]1CN(C)Cc1ccc(C(=O)Nc2ccccc2N)cc1	·	–	·	·	–	61	–
SMILES	LMP1 NFkB inh	PAX8 inh HTS	TWEAK-Fn14 inh	TROY signal inh	LGR2 inh	EWS-Fli inh	DNA binding
Cc1n[nH]c2ccccc2c1=O	–	·	–	–	–	–	·
CC(C)(C)c1cc(C(=O)NN)n(Cc2ccc(F)cc2)n1	–	–	–	–	–	–	·
CN1C(=O)c2cc(NC(=O)c3cccs3)ccc2OC[C@H]2O[C@@H](CC(=O)N3CCOCC3)CC[C@H]21	·	–	·	·	–	–	·
C[C@@H]1CN([C@H](C)CO)C(=O)c2cccc(N(C)C)c2O[C@@H]1CN(C)Cc1ccc(C(=O)Nc2ccccc2N)cc1	·	–	·	·	·	56	–
Nc1ccc(S(=O)(=O)Nc2cnc3ccccc3n2)cc1	–	–	–	–	–	–	·
Cc1ccc(-c2nnc(-c3ccccc3)c(-c3ccccc3)n2)cc1	–	–	–	–	–	–	·
O=C(Nc1cccc(S(=O)(=O)N2CCCC2)c1)c1ccc(Cl)nc1	–	·	–	–	–	51	–
COC(=O)c1[nH]c2ccccc2c1NC(=O)CN1CCCCCC1	–	·	–	–	·	·	·
Cc1ccc(S(=O)(=O)Nc2ccc3c(c2)C(=O)N([C@@H](C)CO)C[C@H](C)[C@@H](CN(C)S(=O)(=O)c2ccccc2)OCCCC[C@H](C)O3)cc1	·	–	·	·	–	–	·
CCCNC(=O)Nc1ccc2c(c1)C(=O)N(C)C[C@H](OC)[C@H](C)CN(C(C)=O)[C@H](C)CO2	·	–	·	·	–	–	·
COCC(=O)N1[C@H](CO)[C@@H](c2ccccc2)[C@@H]1CNC(=O)c1ccccn1	·	–	·	·	–	–	·
CCNC(=O)[C@@H]1[C@@H](CO)[C@@H]2Cn3c(ccc(-c4cccc(F)c4)c3=O)[C@@H]2N1Cc1cc(F)ccc1F	·	·	·	·	–	–	·
COc1ccc(Cn2cc3c(-c4ccc(F)cc4)nnc-3c3cc(OC)c(OC)cc32)cc1	69	92	–	–	–	66	–
CNC[C@H](CC1CCCCC1)NC[C@H](CO)NCCc1cccc(C(F)(F)F)c1	–	72	–	–	?	61	–
C[C@H](CO)N1C[C@H](C)[C@H](CN(C)S(=O)(=O)c2ccc(Cl)cc2)Oc2ccc(NS(C)(=O)=O)cc2C1=O	·	·	·	·	–	–	·
